Among all 310,000 compounds or so, about 14,000 (4.5%) showed an effect of 50% or more. The effect is printed as a negative number. Many of the other results were omitted from the sample, so strong results are more common in it than they were.
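Note: peak tail current of the secondary pulse compared with the same well before compound.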

human ether-à-go-go-related gene (hERG) potassium channel, sequence (Q12809 whole entry, looked up): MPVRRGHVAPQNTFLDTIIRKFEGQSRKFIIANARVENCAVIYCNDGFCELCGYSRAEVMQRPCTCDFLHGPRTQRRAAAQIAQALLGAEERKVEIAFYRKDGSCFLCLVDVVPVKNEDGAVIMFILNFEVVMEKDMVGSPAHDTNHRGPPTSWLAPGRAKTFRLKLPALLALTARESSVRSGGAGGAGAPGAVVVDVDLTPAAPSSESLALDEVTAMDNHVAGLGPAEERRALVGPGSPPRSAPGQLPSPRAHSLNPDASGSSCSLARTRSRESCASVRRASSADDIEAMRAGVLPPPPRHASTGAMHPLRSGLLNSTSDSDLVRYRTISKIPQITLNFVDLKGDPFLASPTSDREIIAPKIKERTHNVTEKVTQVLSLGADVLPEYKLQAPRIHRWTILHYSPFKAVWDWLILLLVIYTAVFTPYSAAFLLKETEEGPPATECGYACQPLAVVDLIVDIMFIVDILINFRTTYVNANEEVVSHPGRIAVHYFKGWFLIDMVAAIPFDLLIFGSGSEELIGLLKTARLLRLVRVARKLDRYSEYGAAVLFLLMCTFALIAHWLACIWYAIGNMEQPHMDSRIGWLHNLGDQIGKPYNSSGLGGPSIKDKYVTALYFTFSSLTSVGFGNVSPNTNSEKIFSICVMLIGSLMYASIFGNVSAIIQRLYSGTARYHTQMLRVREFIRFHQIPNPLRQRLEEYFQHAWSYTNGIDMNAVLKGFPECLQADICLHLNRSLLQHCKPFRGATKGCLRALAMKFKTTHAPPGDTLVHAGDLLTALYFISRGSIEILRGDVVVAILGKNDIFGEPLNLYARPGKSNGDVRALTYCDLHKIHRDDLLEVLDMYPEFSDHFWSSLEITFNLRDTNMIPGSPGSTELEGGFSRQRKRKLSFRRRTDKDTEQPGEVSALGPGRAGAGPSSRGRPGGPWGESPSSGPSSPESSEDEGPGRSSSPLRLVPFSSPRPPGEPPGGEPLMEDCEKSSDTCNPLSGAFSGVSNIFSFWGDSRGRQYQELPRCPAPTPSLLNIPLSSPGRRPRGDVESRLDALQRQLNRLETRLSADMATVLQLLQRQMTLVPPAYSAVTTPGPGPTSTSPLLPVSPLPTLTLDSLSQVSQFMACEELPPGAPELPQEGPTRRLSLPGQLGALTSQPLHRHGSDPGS

This test has as its target human ether-à-go-go-related gene (hERG) potassium channel (human, UniProt Q12809). Description: primary screen, population patch clamp on CHO cells stably expressing hERG; higher = less effect of the substance.
Regarding `COC(=O)c1cccc(NC(=O)CSc2nnc(C)n2C)c1`, the “hERG current change (%, negative = inhibition) at 10uM” value is 26%. In the case of `COc1ccc(N2CC(C(=O)N/N=C/c3ccc(C)cc3)CC2=O)cc1` (stereo not shown), the “hERG current change (%, negative = inhibition) at 10uM” value is recorded as -18.8%. With `CCCCOP(=O)(c1ccc(N(C)C)cc1)C(O)c1ccc(C(C)C)cc1` (stereo not shown) the figure was -13%. To `COc1cccc(OCc2cc(C(=O)N3CCN(C(=O)c4ccco4)CC3)no2)c1` belongs -51.7%; to `O=C(Cc1ccc(S(=O)(=O)N2CCOCC2)s1)NCCOc1ccccc1`, -8.35%.

For the compound `Cc1c(C=O)c2ccccc2n1Cc1ccc(F)cc1`, the “hERG current change (%, negative = inhibition) at 10uM” value was -43.1%.

On to `CCCN(CCC)CC(O)CN(c1ccccc1)S(=O)(=O)c1ccc(C)cc1` (stereo not shown), for which the “hERG current change (%, negative = inhibition) at 10uM” value is recorded as -80.3%. To `Cc1cnc2c(c1)C(=O)c1ccccc1-2` belongs 13.6%; to `CCOc1ccc(S(=O)(=O)n2ccc(C)n2)cc1`, 10.9%; to `COCC(=O)N1CCC(Oc2ccc(C(=O)N3CCCCCCC3)cc2)CC1`, 22.7%. For `Cn1c(=O)c2c(SCc3cccnc3)nc(C3CC3)nc2n(C)c1=O`, the “hERG current change (%, negative = inhibition) at 10uM” value is listed as -9.63%.

On to `Cc1ccc(-c2nnc3ccc(SCC(=O)NCc4ccco4)nn23)cc1`, for which the “hERG current change (%, negative = inhibition) at 10uM” value amounted to -6.59%. Take `Cc1ccc2nc(-c3cccnc3)oc2c1`: the “hERG current change (%, negative = inhibition) at 10uM” value was 5.22%. To `Cc1cccc(-c2nc(CN3CCCC(C(=O)NC4CCC(C)CC4)C3)c(C)o2)c1` (stereo not shown) belongs -68.4%. Turning to `Cc1[nH]n(-c2ccccc2)c(=O)c1C=NC1CCCCC1`, the “hERG current change (%, negative = inhibition) at 10uM” value came out at -10.5%. With `Cc1cc(C(=O)N2CCN(Cc3ccccc3)CC2)ccc1[N+](=O)[O-]` the figure was -32%.

With `Cc1ccc(CN2CCN(Cc3cnc(N4CCOCC4)s3)CC2CCO)cc1` (stereo not shown), the “hERG current change (%, negative = inhibition) at 10uM” value turned out to be -46.7%. With `O=C(NNS(=O)(=O)c1ccc(F)cc1)c1ccc(O)cc1` the figure was 9.17%; with `O=C(CC1C(=O)NCCN1Cc1cccc(Oc2ccccc2)c1)NCCc1cscn1` (stereo not shown), 8.01%; with `O=C(NCCc1nnc2ccc(NCc3ccc(F)cc3)nn12)c1ccccc1`, -29%. With `CCOC(=O)/C(N=Nc1c(Br)cc(Br)cc1Br)=C(\C)O` the figure was 6.47%; with `CC1CCN(c2ccc(S(=O)(=O)NC3=NCCCCC3)cc2[N+](=O)[O-])CC1`, -11.2%; with `CCn1ccnc1CN(C)C(=O)C1CCC(=O)N(CCc2cccc(F)c2)C1` (stereo not shown), -50.7%. As to `Clc1ccc(CNc2nc(N3CCOCC3)nc(N3CCOCC3)n2)cc1`, the “hERG current change (%, negative = inhibition) at 10uM” value was -20%. With `CC(C)C(NS(=O)(=O)c1cccs1)C(=O)NCc1ccccc1Cl` (stereo not shown) the figure was 0.166%; with `CCn1c(=Nc2ccc(N3CCOCC3)cc2)ccc2ccccc21`, -66.8%; with `C=CCOc1ccccc1CN1CCC(Oc2cc(C(=O)NC3CC3)ccc2OC)CC1`, -72.2%. To `COc1ccc(C(=O)N2CCN(Cc3ccc4c(c3)OCO4)CC2)cc1[N+](=O)[O-]` belongs -44.6%.

Consider `O=C(CSc1ncn[nH]1)Nc1ccc(S(=O)(=O)N2CCCC2)cc1`, for which the “hERG current change (%, negative = inhibition) at 10uM” value is listed as 14.5%. On to `CC(C)(C)SCCNC(=O)CSCc1ccc([N+](=O)[O-])cc1`, for which the “hERG current change (%, negative = inhibition) at 10uM” value is on record as -63.1%. With `Cl.N=c1sccn1CC(=O)Nc1cccc2ccccc12` the figure was 2.9%; with `O=C(CN1CCN(S(=O)(=O)c2ccc(Cl)cc2)CC1)Nc1ccc2c(c1)OCO2`, -65%.

As for `COc1ccc(C2c3c(ncn(CCN4CCOCC4)c3=N)Oc3ccc4ccccc4c32)cc1` (stereo not shown), the “hERG current change (%, negative = inhibition) at 10uM” value stood at -47.2%. In the case of `CC(=O)O.CC(=O)Oc1ccc2c(c1)OC(c1ccccc1)CC21CC(C)(C)NC(=O)N1` (stereo not shown), the “hERG current change (%, negative = inhibition) at 10uM” value is reported as 3.82%. Turning to `Cl.OC(COc1ccc(Cl)cc1)CN1C2=NCCCN2c2ccccc21` (stereo not shown), the “hERG current change (%, negative = inhibition) at 10uM” value is listed as -76.3%. To `CN1CCN(c2ccc(C(=O)c3ccc(Br)cc3)cc2[N+](=O)[O-])CC1` belongs -72.1%; to `COc1ccc(/C=C(\NC(=O)c2ccccc2)C(=O)NCc2cccnc2)cc1`, -70.5%. On to `COc1cc(OC)c(OC)cc1CNC(C)C(O)c1ccccc1.Cl` (stereo not shown), for which the “hERG current change (%, negative = inhibition) at 10uM” value amounted to 12.6%. With `OC1(c2cccs2)CN(c2ccccc2)C2=[N+]1CCCC2.[Br-]` (stereo not shown), the “hERG current change (%, negative = inhibition) at 10uM” value worked out at 4.63%. To `CCn1cc(C(=O)NCc2ccco2)c(=O)c2cc(S(=O)(=O)N3CCc4ccccc4C3)ccc21` belongs -15.3%. With `CC(C)=CC(=O)N1CCCC(N2CCN(c3ccc(F)cc3)CC2)C1` (stereo not shown) the figure was -0.816%. To `Cc1ccc(S(=O)(=O)N(C)C)cc1NC(=O)COC(=O)CCC1CCCCC1` belongs 2.99%; to `NCC(O)COCCC12CC3CC(CC(C3)C1)C2` (stereo not shown), -1.48%; to `Cc1cc(=O)n2nc(N3CCCC(C(=O)N4CCN(c5ccccc5)CC4)C3)sc2n1` (stereo not shown), -53.5%.

For `O=C(Nc1ccc(S(=O)(=O)NC2=NCCCCC2)cc1)c1ccco1`, the “hERG current change (%, negative = inhibition) at 10uM” value worked out at 2.7%. To `COc1ccc(CNC(=O)C[C@H]2C(=O)N(Cc3ccccc3)C[C@@H]2Cc2ccccc2)cc1` belongs 2.76%. With `COc1ccc(CN2CCN(Cc3ccccc3F)CC2)cc1.O=C(O)C(=O)O` the figure was -43.2%. With `O=C(NCCCn1ccnc1)c1noc2c1CCc1ccccc1-2` the figure was -45.9%; with `O=C(NCCS(=O)(=O)N1CCN(c2ccccc2)CC1)c1ccccc1F`, 6.68%.

Regarding `Cn1c(O)c(C=NC2CCN(Cc3ccccc3)CC2)c(=O)[nH]c1=O`, the “hERG current change (%, negative = inhibition) at 10uM” value is given as -26.5%. With `Cc1[nH]c(C)c2c(=O)n(-c3ccccc3)ncc12` the figure was 10.2%. To `Cc1ccc(S(=O)(=O)N2CCN(C)CC2)cc1C(=O)NC1CCCCC1` belongs -19.5%.

Source of the values: publication PMC4336329 (PLoS ONE, 2015).
